Unmarked numbers belong to inactive results.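 Rule for the calls: active = MAPPIT score above the 99th percentile of random reference set scores in the same batch; inactive = at or below it.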

Holding throughout (test): MAPPIT interaction score (arbitrary units); higher = stronger binary interaction signal, active = hit call of the paper
Assay [1] has as its target CG17224. Conditions: MAPPIT configuration: N-N; pair source set: Finley_Y2H.
The target of assay [2] is CG17991. To be noted: MAPPIT configuration: N-C.
For assay [3], the target named is sina. Conditions: MAPPIT configuration: N-N; pair source set: screen_2.
In assay [4] the target is park. To be noted: MAPPIT configuration: N-C; pair source set: screen_4.
In assay [5] the target is CG2772. Conditions: pair source set: RRS.
The target of assay [6] is CG2021. Conditions: MAPPIT configuration: N-N; pair source set: DPIM.
Assay [7] deals with CG17598. Conditions: MAPPIT configuration: N-N; pair source set: Lit-BM-16.
The target of assay [8] is CG1789. Conditions: MAPPIT configuration: N-N; pair source set: Finley_Y2H.
The target in assay [9] is Mnt. To be noted: pair source set: Lit-BM-16.
The target in assay [10] is CG2199. Conditions: MAPPIT configuration: N-N; pair source set: Curagen_low_conf.
In assay [11] the target is Paics. Conditions: MAPPIT configuration: N-N; pair source set: DPIM.
Assay [12] deals with CG2017. Conditions: MAPPIT configuration: N-N; pair source set: screen_1.
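Note: HEK293T cells with Epo stimulation, STAT-responsive firefly luciferase reporter, fold induction versus unstimulated cells divided by the larger fold induction of two negative controls lacking either bait or prey.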

B1: Ddc (protein)
chain: MSHIPISNTIPTKQTDGNGKANISPDKLDPKVSIDMEAPEFKDFAKTMVDFIAEYLENIRERRVLPEVKPGYLKPLIPDAAPEKPEKWQDVMQDIERVIMPGVTHWHSPKFHAYFPTANSYPAIVADMLSGAIACIGFTWIASPACTELEVVMMDWLGKMLELPAEFLACSGGKGGGVIQGTASESTLVALLGAKAKKLKEVKELHPEWDEHTILGKLVGYCSDQAHSSVERAGLLGGVKLRSVQSENHRMRGAALEKAIEQDVAEGLIPFYAVVTLGTTNSCAFDYLDECGPVGNKHNLWIHVDAAYAGSAFICPEYRHLMKGIESADSFNFNPHKWMLVNFDCSAMWLKDPSWVVNAFNVDPLYLKHDMQGSAPDYRHWQIPLGRRFRALKLWFVLRLYGVENLQAHIRRHCNFAKQFGDLCVADSRFELAAEINMGLVCFRLKGSNERNEALLKRINGRGHIHLVPAKIKDVYFLRMAICSRFTQSEDMEYSWKEVSAAADEMEQEQ
Regarding B1, the MAPPIT interaction score in assay [1] is 0.0861.

B2: ben (protein)
chain: MSSLPRRIIKETQRLMQEPVPGINAIPDENNARYFHVIVTGPNDSPFEGGVFKLELFLPEDYPMSAPKVRFITKIYHPNIDRLGRICLDVLKDKWSPALQIRTILLSIQALLSAPNPDDPLANDVAELWKVNEAEAIRNAREWTQKYAVED
As to B2, the MAPPIT interaction score in assay [2] (pair source set: screen_3) is 0.127; in [3] it was 0.428.

B3: CG5532 (protein)
chain: MPVDWFGYVYAATVAAGGIMGYAKAGSIPSLGAGLAFGALLGYGAHLNSQDTPRPLLQLGTSLFLAGLMGARWNRSGKLMPAGMVCMLSVAALVKNLATYNRYLMPAGTKAP
As for B3, the MAPPIT interaction score in assay [2] (pair source set: screen_4) was 0.124; in assay [4], 0.413.

B4: okr (protein)
chain: MRRSLAPSQRGPLRPESRHSFTPPLLKKNKRSCQQELEREQELDRRRLGALRDASNTSELPLPIRFTANSEYELAIAKVLARKFKVPMDNYVPDYGGKRVLGVRRCISRRPLHDPMACNALVLFHPPAYTEHERMGMDPTKVLVHVVVDPLLSNILRPHQREGVRFMYECVEGKRGNFNGCIMADEMGLGKTLQCVTLVWTLLRQGPECKPTINKAIVVSPSSLVKNWEKEFTKWLHGRLLCLPMEGGTKENTIRALEQFSMTSARLGTPVLLISYETFRIYAEILCKYEVGMVICDEGHRLKNSDNLTYQALMGLKTKRRVLLSGTPIQNDLTEYYSLVNFVNPEMLGTAAVFKRNFESAILRGQNTDSTEQERQRAIEKTQELIGLVDQCIIRRTNQILTKYLPVKFEMVICAKLTAIQLELYTNFLKSDQVRRSLADCNEKASLTALADITTLKKICSHPDLIYEKLTAREKGFENSQNVLPSNYKPKDLNPELSGKFMLLDFMLAAIRAEGNDKVVLISNYTQTLDLFEQLARKRKYGFVRLDGTMSIKKRSKVVDRFNDPESDSFLFMLSSKAGGCGLNLIGANRLFMFDPDWNPANDEQAMARVWRDGQKKPCYIYRLVASGSIEEKILQRQTHKKSLSSTIIDNNESAEKHFTRDDLKDLFTFDANILSDTHDKLKCKRCVQNIQMKPPPEDTDCTSHLSQWYHCSNNRGLPDNILAQAWMDCKCVSFVFHHRSQAQEIVPSAEEEATDQPEEKPESRKRSSTPASDDSADEDFRGF
Take B4: the MAPPIT interaction score in assay [5] (MAPPIT configuration: N-C) is -0.364; in assay [5] (MAPPIT configuration: N-N) it was -0.357.

B5: MP1 (protein)
chain: MEPHFFFTVLWMLLMGTSSTYAQEIFGYCRTPDENSGTCINLRECGYLFELLQSEEVTEQDRRFLQASQCGYRNGQVLEKHFCFTNVQICCANSRMRNQQPQWGNHPQPTQTTKPTKRSGTKLLPMAPNCGENFGDRVVGGNETTKREFPWMALIEYTKPGNVKGHHCGGSLINHRYVLTAAHCVSAIPSDWELTGVRLGEWDASTNPDCTVGKNGRRDCNEPYVDYPVEERIPHPQYPGNSRDQLNDIALLRLRDEVQYSDFILPVCLPTLASQHNNIFLGRKVVVAGWGRTETNFTSNIKLKAELDTVPTSECNQRYATQRRTVTTKQMCAGGVEGVDSCRGDSGGPLLLEDYSNGNSNYYIAGVVSYGPTPCGLKGWPGVYTRVEAYLNWIENNVRA
Consider B5, for which the MAPPIT interaction score in assay [6] was -0.105.

B6: Rab2 (protein)
chain: MSYAYLFKYIIIGDTGVGKSCLLLQFTDKRFQPVHDLTIGVEFGARMITIDGKQIKLQIWDTAGQEAFRSITRSYYRGAAGALLVYDITRRETFNHLTTWLEDARQHSNSNMVIMLIGNKSDLDSRREVKKEEGEAFAREHGLVFMETSARTAANVEEAFINTAKEIYEKIQEGVFDINNEANGIKIGQQHSPTNPSLPGAGGAAGAANSGCC
For B6, the MAPPIT interaction score in assay [7] was 1.18.

B7: Max (protein)
chain: MSMSDDDRDIDIESDEDGDSDTGLGSSRHTNTANFTQAEKRAHHNALERRRRDHIKESFTNLREAVPTLKGEKASRAQILKKTTECIQTMRRKISENQKDIEEIKRQNNIIAKQIQALESSNGDQFSEFLSDEEVGSEEADDEDLDQDFSRRNKKMKTFHA
Regarding B7, the MAPPIT interaction score was 0.0947 in assay [8], 4.14 (active) in [9] (MAPPIT configuration: N-C) and 5.94 (active) in assay [9] (MAPPIT configuration: N-N).

B8: Hel25E (protein)
chain: MADNDDLLDYEDEEQTETTAVENQEAPKKDVKGTYVSIHSSGFRDFLLKPEILRAIVDCGFEHPSEVQHECIPQAVLGMDILCQAKSGMGKTAVFVLATLQQLEPSDNNTCHVLVMCHTRELAFQISKEYERFSKYMPTVKVAVFFGGMAIQKDEETLKSGTPHIVVGTPGRILALIRNKKLNLKLLKHFVLDECDKMLEQLDMRRDVQEIFRSTPHGKQVMMFSATLSKDIRPVCKKFMQDPMEVYVDDEAKLTLHGLQQHYVNLKENEKNKKLFELLDVLEFNQVVIFVKSVQRCVALSQLLTEQNFPAIGIHRGMTQEERLNRYQQFKDFQKRILVATNLFGRGMDIERVNIVFNYDMPEDSDTYLHRVARAGRFGTKGLAITFVSDENDAKILNEVQDRFDVNISELPEEIDLSTYIEGR
In the case of B8, the MAPPIT interaction score in assay [10] is -0.422; in [11], 1.6.

B9: bin3 (protein)
chain: MEKRLSDSPGDCRVTRSTMTPTLRLDQTSRQEPLPQQPDNGPAAAPGKSKSPTPLPGKSQAAQHHQFRAPQQQQGPKNRNKAWSKRQHKAGGKHNPSACVGASSGQAQSTGSSVIAATLLPTAASAHKADLENIQNIHNKNLTAGGGVNHHGNAGTAHHGGGGGAGAHHAAAGGHHHHHNTRLAQNAAAGGASGGGTIQMHKKMLRGHHHHVLCAGNNANHTCCLVTGCNGSSIGGVGVAGSGGATASAGGGGASCKEAQSCKDTSSLSGNSSIAGSAGAGNAVHYCCGRSKFFLPEKRLRKEVIVPPTKFLLGGNISDPLNLNSLQNENTSNASSTNNTPATTPRQSPITTPPKVEVIIPPNIHDPLHLLDPVDSMEYEKQLTSPMKRAGPGGGMLHHRQHHYRTRKNRKRRRFDSNNTSHAGDEGGVGSELTDEPPLPAATSSLAASPVAAPLNVGGSLLLSESAAPAPGETAEMGQQQEQAHVHSPQSASTTTTAAEMPTPTPTSAAAATATAEHKEQSAPAPTATSSPQRQQQHVAAAAEELPTPETSAAAETPAEEMLLSCSATSASLVASTLAERRASRDLRLDLSSTCYGVGGTGLSFGGSISSSVGSSFGGGGRKRKISESSTSQKSKKFHRHDAMDKIVSPVVPQPGAWKRPPRILQPSGARKPSTRRSTSVSESELLSPVEEQPPKQLPLIGVEIPRDDTPDLPDHGLGSPLSTTSGATSHTAGEQDSLAGVDISMGDTLGSGVVGKAPLTSSLMLEPAKIPPIKMLPKFRADGLKYRYGNFDRYVDFRQMNEFRDVRLQVFQRHVELFENKDILDIGCNVGHMTITVARHLAPKTIVGIDIDRELVARARRNLSIFVRIPKEEKLLEVKAEPTVDAKANIAVKDETSGAAHKKTRRGKRRRKVHQGIHHHHHHHHDLEQLQQQQKLNSLLVKPHEFFPISFPLTYGRIPRILSSSKSPNMLGNKNQFPANVFFRHTNYVLKDESLMASDTQQYDLILCLSVTKWIHLNFGDNGLKMAFKRMFNQLRPGGKLILEAQNWASYKKKKNLTPEIYNNYKQIEFFPNKFHEYLLSSEVGFSHSYTLGVPRHMNKGFCRPIQLYAKGDYTPNHVRWSDAYYPQTPYEAYRGIYATLPVHRMGGGGSSAGGSNSGHAQMLHLSSSSRSQNYDTPHYAGSASGSASCRQTPMYQPTYNPLETDSYQPSYDMEYLNHMYVFASPLYQTVWSPPASLRKSSSHTPVFGSVRDAELDGDGSGGGGSGGGSYHRHVYPPNDDTCSPNANACNAFNSIRDADTDDSNQLPGGSRRHVYATNCGESSSSPQVNHHDAVGEFVDGLMDDEQKSSTGGGTGGAAYCDLSDA
As to B9, in assay [12], the MAPPIT interaction score is 0.262.

The record behind these values is the supplement of paper PMC10105736.
